This passage reports growth inhibition results from PubChem BioAssay (NCI).

The structures appear in SMILES notation. Compounds without any hit were thinned out: in the full panel of roughly 79,000, 15% have a hit. A number with no mark means an inactive call. Calls of active or inactive are those of the source. Rule as the data show it: active = growth inhibition above about 70%; inactive = the rest.

Experiment [1] can be described thus: NCI Yeast Anticancer Drug Screen. Data for the rad50 strain (AID 155).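 Also: 0% = growth of vehicle-only cultures of the same strain.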 The note with it: S. cerevisiae rad50 strain growth inhibition, stronger effect = higher value. The method, boiled down: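 Genetically altered yeast (DNA repair pathway); compound treatment; growth inhibition vs vehicle ctrl.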
Experiment [2] in a line: NCI Yeast Anticancer Drug Screen. Data for the mec2-1 strain (AID 157). As to conditions: S. cerevisiae mec2-1 strain, stronger effect = higher value. The method, boiled down:
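Readout is yeast growth inhibition, normalised to vehicle-treated controls, in the mec2-1 strain exposed to compound.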

Experiment [3] can be described thus: NCI Yeast Anticancer Drug Screen. Data for the sgs1 mgt1 strain (AID 161).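 Also: 0% = growth of cultures given vehicle only.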 As to conditions: S. cerevisiae sgs1 mgt1 strain, stronger effect = higher value. The method, boiled down:
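Compounds are added to genetically altered yeast, and growth is compared with cultures given vehicle alone to give percent inhibition.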

Experiment [4] is described as follows: NCI Yeast Anticancer Drug Screen. Data for the cln2 rad14 strain (AID 165).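 Also: 0% = growth equal to vehicle treated cultures.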 The note with it: S. cerevisiae cln2 rad14 strain, stronger effect = higher value. The method, boiled down:
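Relative to vehicle controls, growth inhibition of compound-treated cln2 rad14 yeast was recorded.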

Experiment [5] in a line: NCI Yeast Anticancer Drug Screen. Data for the bub3 strain (AID 167). As to conditions: S. cerevisiae bub3 mutant strain, stronger effect = higher value. The method, boiled down:
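Yeast carrying a defined mutation is treated with each compound, and growth is compared with that of vehicle-exposed cells to give inhibition.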

The nature of experiment [6]: NCI Yeast Anticancer Drug Screen. Data for the mlh1 rad18 strain (AID 175). The note with it: S. cerevisiae mlh1 rad18 strain growth inhibition, stronger effect = higher value. The method, boiled down: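 Test agents were incubated with a yeast strain of defined genotype (DNA damage repair defect). Inhibition of growth was derived by comparison with vehicle-exposed cultures.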

Where [7] appears, read: at 5.0 µM (retest, dose inferred, filed as 0.5).
The mark [8] stands for this setting: at 50.0 µM (retest, dose inferred, filed as 5.0).

Regarding `CCCCCCCCCCCC(=O)C(=O)c1ccc(O)cc1O`, the growth inhibition was 52% in experiment [1] (setting [7]); 88% (active) in experiment [1] (setting [8]); 93.8% (active) in experiment [1] (at 50.0 µM); 87% (active) in experiment [2] (setting [7]); 93% (active) in experiment [2] (setting [8]); 97.3% (active) in experiment [2] (at 50.0 µM). For the same molecule, the growth inhibition in experiment [3] (setting [7]) is 91% (active); in experiment [3] (setting [8]), 92% (active); in experiment [3] (at 50.0 µM), 96.4% (active); in experiment [4] (setting [7]), 25%; in experiment [4] (setting [8]), 84% (active); in experiment [4] (at 50.0 µM), 95.5% (active). In addition, the growth inhibition in experiment [5] (setting [7]) is 45%; in experiment [5] (setting [8]) it was 90% (active); in experiment [5] (at 50.0 µM), 95.8% (active); in experiment [6] (setting [7]), 87% (active); in experiment [6] (setting [8]), 92% (active); in experiment [6] (at 50.0 µM), 96.7% (active).

`CSc1c(C)n([O-])c2cc(Cl)c(Cl)cc2[n+]1=O`: the growth inhibition in experiment [1] (setting [7]) was 20%; in experiment [1] (setting [8]), 94% (active); in experiment [1] (at 50.0 µM), 79.8% (active); in experiment [2] (setting [7]), 14%; in experiment [2] (setting [8]), 93% (active); in experiment [2] (at 50.0 µM) it was 86% (active). Moreover, the growth inhibition in experiment [3] (setting [7]) was 24%; in experiment [3] (setting [8]) it was 99% (active); in experiment [3] (at 50.0 µM), 85.4% (active); in experiment [4] (setting [7]), 17%; in experiment [4] (setting [8]), 87% (active); in experiment [4] (at 50.0 µM) it was 64.4%. Also, the growth inhibition in experiment [5] (setting [7]) is 24%; in experiment [5] (setting [8]), 96% (active); in experiment [5] (at 50.0 µM), 79.2% (active); in experiment [6] (setting [7]), 23%; in experiment [6] (setting [8]), 97% (active); in experiment [6] (at 50.0 µM), 92.3% (active).

Turning to `CCCCC(/C=N\NC(=O)c1ccc[n+](C)c1)=C/c1ccccc1`, the growth inhibition is 18% in experiment [1] (setting [7]); 1% in experiment [1] (setting [8]); 88.3% (active) in experiment [1] (at 50.0 µM); 1% in experiment [2] (setting [7]); -3% in experiment [2] (setting [8]); 95.4% (active) in experiment [2] (at 50.0 µM). For the same molecule, the growth inhibition is -6% in experiment [3] (setting [7]); -3% in experiment [3] (setting [8]); 88.7% (active) in experiment [3] (at 50.0 µM); -2% in experiment [4] (setting [7]); -5% in experiment [4] (setting [8]); 18.5% in experiment [4] (at 50.0 µM). The growth inhibition in experiment [5] (setting [7]) is -4%; in experiment [5] (setting [8]) it was -7%; in experiment [5] (at 50.0 µM), 94.5% (active); in experiment [6] (setting [7]), -1%; in experiment [6] (setting [8]), 16%; in experiment [6] (at 50.0 µM), 90.6% (active).

Consider `Cc1ccc(S(=O)(=O)OC(C=O)C(O)C(O)COC(c2ccccc2)(c2ccccc2)c2ccccc2)cc1` (stereo not drawn), for which the growth inhibition in experiment [1] (setting [7]) is 98% (active); in experiment [1] (setting [8]) it was 98% (active); in experiment [1] (at 50.0 µM), 87.8% (active); in experiment [2] (setting [7]), 98% (active); in experiment [2] (setting [8]), 98% (active); in experiment [2] (at 50.0 µM) it was 84.5% (active). The growth inhibition in experiment [3] (setting [7]) was 95% (active); in experiment [3] (setting [8]), 95% (active); in experiment [3] (at 50.0 µM) it was 86.4% (active); in experiment [4] (setting [7]) it was 99% (active); in experiment [4] (setting [8]) it was 99% (active); in experiment [4] (at 50.0 µM), 84.8% (active). Also, the growth inhibition in experiment [5] (setting [7]) was 98% (active); in experiment [5] (setting [8]), 98% (active); in experiment [5] (at 50.0 µM) it was 88.5% (active); in experiment [6] (setting [7]), 99% (active); in experiment [6] (setting [8]), 99% (active); in experiment [6] (at 50.0 µM), 85.2% (active).

As for `O=C1CCC(Cc2ccc(I)cc2)C(=O)N1` (stereo not drawn), the growth inhibition in experiment [1] (setting [7]) is -5%; in experiment [1] (setting [8]), 3%; in experiment [1] (at 50.0 µM) it was -2.9%; in experiment [2] (setting [7]), 1%; in experiment [2] (setting [8]), 6%; in experiment [2] (at 50.0 µM), -12.7%. Besides, the growth inhibition in experiment [3] (setting [7]) was -11%; in experiment [3] (setting [8]), 68%; in experiment [3] (at 50.0 µM), 66.3%; in experiment [4] (setting [7]), -5%; in experiment [4] (setting [8]), 7%; in experiment [4] (at 50.0 µM), -63.8%. Further, the growth inhibition was -6% in experiment [5] (setting [7]); -5% in experiment [5] (setting [8]); -54.2% in experiment [5] (at 50.0 µM); -6% in experiment [6] (setting [7]); 1% in experiment [6] (setting [8]); -4.6% in experiment [6] (at 50.0 µM).

Take `CCCCC#CCCOC(=O)C#CCCCC`: the growth inhibition in experiment [1] (setting [7]) was 1%; in experiment [1] (setting [8]), 6%; in experiment [1] (at 50.0 µM), 30%; in experiment [2] (setting [7]), 1%; in experiment [2] (setting [8]) it was 4%; in experiment [2] (at 50.0 µM), 28.2%. Moreover, the growth inhibition in experiment [3] (setting [7]) is 3%; in experiment [3] (setting [8]) it was 7%; in experiment [3] (at 50.0 µM) it was -0.85%; in experiment [4] (setting [7]) it was 8%; in experiment [4] (setting [8]) it was 9%; in experiment [4] (at 50.0 µM), 92% (active). In addition, the growth inhibition was 3% in experiment [5] (setting [7]); 12% in experiment [5] (setting [8]); -21.3% in experiment [5] (at 50.0 µM); 0% in experiment [6] (setting [7]); 3% in experiment [6] (setting [8]); 3.25% in experiment [6] (at 50.0 µM).
